Test results published in PubChem BioAssay (NCATS).
Results filed as inconclusive are left out. Entries that show only a call come without a potency. Activity calls are given as the source filed them. Calls come from the whole dose curve; as a rule, active = well fitted curve in the direction sought with a large enough effect; inconclusive = small, poorly fitted or top-dose-only effect, or another doubt; inactive = no such curve, though single readings can be large; an effect the other way counts as inactive or inconclusive.

How the values were obtained:
[1] = target: Aldehyde dehydrogenase, mitochondrial (Homo sapiens) (UniProt P05091); test: qHTS for Inhibitors of the Aldehyde Dehydrogenase Family (ALDH2) Primary screen (AID 2061308); note: nearly all actives have a fitted effect of over 55% in size
[2] = target: Retinaldehyde dehydrogenase 3 (Homo sapiens) (UniProt P47895); test: qHTS for Inhibitors of the Aldehyde Dehydrogenase Family (ALDH1A3) Primary screen (AID 2061315)

Which Potency [1] does the source give for `CC(C)C1CCC(C(=O)Nc2ccc(S(=O)(=O)Nc3nccs3)cc2)CC1` (configuration not stated) here?
The Potency was “inactive”.

And the Potency [2]?
The Potency was “inactive”.

How did the Potency [1] turn out when `O=C(NCCc1nc2ccccc2n1CCOc1ccc(C(F)(F)F)cc1)C1CCCCC1` was run?
Its Potency is “inactive”.

And the Potency [2]?
Its Potency is “inactive”.

`COC(=O)c1c(NC(=O)COC(=O)c2ccc(Cl)cc2[N+](=O)[O-])sc2c1CCCCC2` was tested. Which Potency [1] did it give?
Its Potency is “inactive”.

And the Potency [2]?
Its Potency is “inactive”.

Which Potency [1] does the source give for `O=C(Nc1ccc(-c2nc3ccccc3[nH]2)cc1)c1ccc2cc[nH]c2c1` here?
The Potency was “inactive”.

What about the Potency [2] of the same compound?
The Potency was “inactive”.

Which results are given for `CCCn1c(C)nc2c(N3CCC(N(C)C)C3)nc(C)nc21` (configuration not stated)?
Potency [1]: inactive; Potency [2]: inactive

Which results are given for `C=C[C@H]1C(O[C@@H]2O[C@H](CO)[C@@H](O)[C@H](O)[C@H]2O)OC=C2C(=O)N3CCc4c([nH]c5ccccc45)[C@H]3C[C@H]21` (some centres not stated)?
Potency [1]: inactive; Potency [2]: inactive

What does the source list for `Cc1ccc(Cn2ncc3c4sc(C)cc4n(C)c3c2=O)c(C)c1`?
Potency [1]: inactive; Potency [2]: inactive

With `Nc1ccc(S(=O)(=O)Nc2cccc3cccnc23)cc1` as the compound, how does the Potency [1] read?
Its Potency is “inactive”.

And the Potency [2]?
Its Potency is “inactive”.

With `COc1ccc(S(=O)(=O)Nc2c(C)cc(C)cc2C)cc1` as the compound, how does the Potency [1] read?
Its Potency is “inactive”.

What about the Potency [2] of the same compound?
Its Potency is “inactive”.

How did the Potency [1] turn out when `C[C@@H]1O[C@@H](O[C@H]2[C@H](O[C@H]3CC[C@@]4(C)C(CC[C@]5(C)C4C=C[C@]46OC[C@@]7(CCC(C)(C)C[C@H]74)[C@@H](O)C[C@]65C)[C@]3(C)CO)O[C@H](CO)[C@@H](O)[C@@H]2O[C@@H]2O[C@H](CO)[C@@H](O[C@@H]3O[C@@H](C)[C@H](O)[C@@H](O)[C@H]3O)[C@H](O)[C@H]2O)[C@H](O)[C@H](O)[C@H]1O` (some centres not stated) was run?
The Potency was “inactive”.

What about the Potency [2] of the same compound?
The Potency was “inactive”.

With `O=C1c2ccccc2C(=O)N1Cc1ccncc1` as the compound, how does the Potency [1] read?
The Potency was “inactive”.

What about the Potency [2] of the same compound?
The Potency was “inactive”.

How did the Potency [1] turn out when `COc1cc(-c2ccc3ncnc(NCc4nc(C)cs4)c3c2)cc(OC)c1OC` was run?
The Potency was “inactive”.

And the Potency [2]?
The Potency was “inactive”.

`Nc1ncnc2c1C(c1ccccc1)c1c(ccc3ccccc13)O2` (configuration not stated) was tested. Which Potency [1] did it give?
The Potency was “inactive”.

And the Potency [2]?
Its Potency is “inactive”.

Which results are given for `COc1ccc(C2=Nn3c(nnc3-c3ccccc3C(F)(F)F)SC2)cc1O[C@H]1CCOC1`?
Potency [1]: inactive; Potency [2]: inactive

With `Fc1ccc(Nc2nc(-c3ccncc3Cl)nc3ccccc23)cc1F` as the compound, how does the Potency [1] read?
Its Potency is “inactive”.

What about the Potency [2] of the same compound?
The Potency was “inactive”.

`O=S1(=O)N=C(Oc2ccc(C(F)(F)F)cc2)c2ccccc21` was tested. Which Potency [1] did it give?
The Potency was “inactive”.

And the Potency [2]?
The Potency was “inactive”.

Which results are given for `CC(=O)Nc1ccc(S(=O)(=O)Nc2nccs2)cc1`?
Potency [1]: inactive; Potency [2]: inactive

For `COC(=O)c1ccc2nc(NC3=NC(c4[nH]ncc4Cl)C4=C(CCCC4=O)N3)oc2c1` (configuration not stated), which Potency [1] is on record?
Its Potency is “inactive”.

And the Potency [2]?
The Potency was “inactive”.

With `COc1ccc2ncnc(NCC3CCCO3)c2c1-c1ccc2c(c1)OCO2` (configuration not stated) as the compound, how does the Potency [1] read?
The Potency was “inactive”.

And the Potency [2]?
The Potency was “inactive”.

Which results are given for `O=C(NCc1ccc(F)cc1)n1c(-c2ccccc2)c(P(=S)(c2ccccc2)c2ccccc2)c2ccccc21`?
Potency [1]: inactive; Potency [2]: inactive

Which results are given for `COc1cc(OC)cc(-c2nnc3n2N=C(c2c(OC)cccc2OC)CS3)c1`?
Potency [1]: inactive; Potency [2]: inactive

Which results are given for `C#CCOc1cc(C2=Nn3c(nnc3-c3cccc(OCC(C)=O)c3)SC2)ccc1OC`?
Potency [1]: inactive; Potency [2]: inactive

How did the Potency [1] turn out when `CC1=C(C(=O)NCc2ccccc2)C(c2ccccc2Br)N=C(Nc2nc3ccccc3o2)N1` (configuration not stated) was run?
The Potency was “inactive”.

And the Potency [2]?
The Potency was “inactive”.

With `COc1ccc2c(c1)N1C(=O)C[C@@]34C=CC[N@+]5([O-])CC[C@H]2[C@H](CC3)[C@@]145` as the compound, how does the Potency [1] read?
Its Potency is “inactive”.

What about the Potency [2] of the same compound?
Its Potency is “inactive”.

What does the source list for `c1nc(NCCCN2CCCCC2)c2cc(-c3ccc4c(c3)OCO4)ccc2n1`?
Potency [1]: inactive; Potency [2]: inactive

How did the Potency [1] turn out when `COc1cc(O)c(C(CC(=O)N2CCC(c3ccccc3)CC2)c2ccc(C)cc2)c(OC)c1` (configuration not stated) was run?
The Potency was “inactive”.

What about the Potency [2] of the same compound?
The Potency was “inactive”.

Which results are given for `N#Cc1nc(NC2CCCC2)c2ncn(-c3cc(F)cc(F)c3)c2n1`?
Potency [1]: inactive; Potency [2]: inactive

Which results are given for `O=C1CN(S(=O)(=O)c2c(F)cccc2F)CCN1S(=O)(=O)c1ccc2c(c1)OCCO2`?
Potency [1]: inactive; Potency [2]: inactive

With `COC(=O)c1ccccc1NC(=O)c1ccccc1OC(F)F` as the compound, how does the Potency [1] read?
Its Potency is “inactive”.

And the Potency [2]?
The Potency was “inactive”.

How did the Potency [1] turn out when `CC(C)[C@@H](C)/C=C/[C@@H](C)[C@H]1CC[C@H]2C3=CC=C4C[C@@H](O)CC[C@]4(C)C3=CC[C@]12C` was run?
Its Potency is “inactive”.

What about the Potency [2] of the same compound?
Its Potency is “inactive”.

Which results are given for `Cc1cccc(S(=O)(=O)Nc2cnccc2C(=O)Nc2nc(-c3ccccc3)cs2)c1`?
Potency [1]: inactive; Potency [2]: inactive

`COc1ccccc1C(=O)NCCc1nc2ccccc2n1CCOc1ccc(C)cc1` was tested. Which Potency [1] did it give?
Its Potency is “inactive”.

And the Potency [2]?
The Potency was “inactive”.

Which Potency [1] does the source give for `COc1ccc2nc(-c3ccc(C#N)cc3)sc2c1` here?
Its Potency is “inactive”.

And the Potency [2]?
The Potency was “inactive”.

What does the source list for `N#CN1CCC(NC(=O)c2cccc(F)c2)CC1`?
Potency [1]: inactive; Potency [2]: inactive

What does the source list for `FC(F)Oc1ccc(C2=Nn3c(nnc3-c3ccccc3Cl)SC2)cc1OCC1CC1`?
Potency [1]: inactive; Potency [2]: inactive

Which Potency [1] does the source give for `COc1cccc(C(=O)Nc2ccc([S+](=O)([O-])Nc3nccs3)cc2)c1O` here?
The Potency was “inactive”.

And the Potency [2]?
Its Potency is “inactive”.
